Measurements taken from PubChem BioAssay (NCI).
Compounds without any hit were thinned out: in the full panel of roughly 79,000, 15% have a hit. Rule as the data show it: active = growth inhibition above about 70%; inactive = the rest.

Legend:
[1] = NCI Yeast Anticancer Drug Screen. Data for the rad50 strain (AID 155);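 also: 0% = growth of vehicle-only cultures of the same strain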; details: S. cerevisiae rad50 strain growth inhibition; at 50.0 µM; hits give high values
Summary of the method: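 Relative growth inhibition (compound vs vehicle) was measured in yeast with a defined repair-gene alteration.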

[2] = NCI Yeast Anticancer Drug Screen. Data for the mec2-1 strain (AID 157); details: S. cerevisiae mec2-1 strain, at 50.0 µM, hits give high values
Summary of the method: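 Test agents were screened against the mec2-1 yeast strain, with defined DNA repair or cell cycle alteration. Growth was scored as inhibition against vehicle-only controls.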

[3] = NCI Yeast Anticancer Drug Screen. Data for the sgs1 mgt1 strain (AID 161);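 also: 0% = growth of cultures given vehicle only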; details: S. cerevisiae sgs1 mgt1 strain, at 50.0 µM, hits give high values
Summary of the method: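 Genetically altered yeast, compound exposure, growth inhibition relative to vehicle.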

[4] = NCI Yeast Anticancer Drug Screen. Data for the cln2 rad14 strain (AID 165);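 also: 0% = growth equal to vehicle treated cultures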; details: S. cerevisiae cln2 rad14 strain, at 50.0 µM, hits give high values
Summary of the method: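 Growth of compound-exposed yeast (cln2 rad14 genotype) measured and expressed as inhibition relative to vehicle.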

[5] = NCI Yeast Anticancer Drug Screen. Data for the bub3 strain (AID 167); details: S. cerevisiae bub3 mutant strain, at 50.0 µM, hits give high values
Summary of the method: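 Screening used yeast with an engineered genetic alteration affecting cell cycle control. Compound-exposed cultures were compared with vehicle cultures, and reduced growth was taken as inhibition.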

[6] = NCI Yeast Anticancer Drug Screen. Data for the mlh1 rad18 strain (AID 175); details: S. cerevisiae mlh1 rad18 strain growth inhibition; at 50.0 µM; hits give high values
Summary of the method: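 In this whole-cell yeast screen, a strain with altered DNA damage repair is challenged with compound, and its growth is measured against matched vehicle-treated controls.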

Measured: growth inhibition

CCCCCCCCCCCC(=O)OCCS(=O)(=O)CCOC(=O)CCCCCCCCCCC
inactive: [1] 30% | [2] 4.35% | [3] -1.2% | [4] -23.9% | [5] 15.4% | [6] 22.2%

NC(=O)N1CCc2ccccc2C1c1ccccc1 (stereo not drawn)
inactive: [1] -2.95% | [2] -12.7% | [3] -7.55% | [4] -14.4% | [5] 9.25% | [6] -21.4%

CC1(C)C=C(N2CCCCC2)C(=O)c2ccccc21
inactive: [1] -9.6% | [2] -2.25% | [3] -12.2% | [4] -16.4% | [5] -9.1% | [6] 5.15%
